# A selection: hits, their analogues and other compounds. The true share with any hit is near 0.9%.
# BLM inh – inhibitors of human Bloom syndrome helicase BLM; P54132; recombinant BLM DNA unwinding, fluorescence dequenching; Potency, µM (highest dose often 56.1 µM), for inactives: top-dose activity change, negative = inhibition, hits mostly inhibitors; actives 0.2% (n = 350,000);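 further: plate controls were vehicle for no effect and no enzyme for full effect; nearly all actives have a fitted effect of over 35% in size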
# APEX1 inh – inhibitors of human APE1 endonuclease; P27695; recombinant APE1, TAMRA/BHQ-2 abasic DNA cleavage fluorescence; Potency, µM (titrated, usually from 65.8 µM), for inactives: at the top dose activity change, negative = inhibition, most hits filed as inhibitors; actives 0.35% (n = 350,000); AID 2517;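 further: plate controls were vehicle for no effect and reference inhibitor for full effect; nearly all actives have a fitted effect of over 55% in size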
#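 Enzyme (0.75 nM final) and test compound are incubated 15 min at room temperature before adding 50 nM quenched THF abasic-site duplex. Cleavage dequenches TAMRA, followed at 525/598 nm over three reads one minute apart.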
# KAT2A inh – inhibitors of human GCN5L2 histone acetyltransferase. Potency, µM (titrated, usually from 58.9 µM), without a hit: at the highest dose activity change, negative = inhibition, most hits filed as inhibitors. GCN5L2 HAT assay, ThioGlo1 CoA-SH fluorescence. actives 0.21% (n = 390,000)
#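 GCN5L2 (20nM final) in 50mM HEPES, 0.1mM EDTA pH 7.5, 0.01% Tween-20 was preincubated 15 min at room temperature with compound, then given ThioGlo1 (50uM), H3(1-25) peptide (75uM) and acetyl-CoA (70uM); CoA-thiol fluorescence (Ex340/Em540) was read at 0 and 20 min.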
# LMNA splice mod – modulators of lamin A splicing; HeLa LMNA splicing GFP/RFP minigene ratio, 48 h; Potency, µM (highest dose often 46.1 µM), inactives show at the highest dose ratio change, negative = inhibition, actives largely listed as inhibitors; actives 0.01% (n = 200,000); AID 1487; active means well fitted inhibition curve with a large enough effect in the signal ratio, with a control signal flat, not every such curve was filed as active; inconclusive means small, poorly fitted or top-dose-only effect, or effect the other way, or a change in a side signal; the % refers to the signal ratio
#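 S3 HeLa cells stably expressing lamin A-EGFP splicing minigene plus DsRed2, 600 cells/well, 48 h compound exposure at 37C. Laser-scanning cytometry; analysed as GFP (500-530 nm)/RFP (575-640 nm) total intensity ratio; 0.5% DMSO vehicle.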
# RECQ1 inh – blocks DNA unwinding by human RECQ1; P46063; RECQ1 DNA unwinding, red fluorescence kinetic read; Potency, µM (highest dose often 57.3 µM), for the others: at the highest dose activity, negative = inhibition, actives largely listed as inhibitors; actives 0.54% (n = 240,000); AID 2549;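 further: plate controls were vehicle for no effect and no enzyme for full effect; nearly all actives have a fitted effect of over 30% in size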
#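 RECQ1T1 50 nM; forked duplex (20 bp + 30-nt ss tails) 200 nM, ATP 2 mM final; pH 8.0, 2 mM MgCl2, 2.5 ug/ml poly(dI-dC); 15 min compound preincubation; discontinuous kinetic read over 2 h at RT.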
# TDP1 inh – inhibitors of human tyrosyl-DNA phosphodiesterase TDP1; Q9NUW8; recombinant TDP1, AlphaScreen DNA substrate cleavage; Potency, µM (top dose mostly 130 µM), inactives show at the highest dose activity change, negative = inhibition, usual class: inhibitors; actives 0.28% (n = 350,000); AID 485290; further: nearly all actives have a fitted effect of over 40% in size
# Target sequence (Q9NUW8 whole entry, looked up): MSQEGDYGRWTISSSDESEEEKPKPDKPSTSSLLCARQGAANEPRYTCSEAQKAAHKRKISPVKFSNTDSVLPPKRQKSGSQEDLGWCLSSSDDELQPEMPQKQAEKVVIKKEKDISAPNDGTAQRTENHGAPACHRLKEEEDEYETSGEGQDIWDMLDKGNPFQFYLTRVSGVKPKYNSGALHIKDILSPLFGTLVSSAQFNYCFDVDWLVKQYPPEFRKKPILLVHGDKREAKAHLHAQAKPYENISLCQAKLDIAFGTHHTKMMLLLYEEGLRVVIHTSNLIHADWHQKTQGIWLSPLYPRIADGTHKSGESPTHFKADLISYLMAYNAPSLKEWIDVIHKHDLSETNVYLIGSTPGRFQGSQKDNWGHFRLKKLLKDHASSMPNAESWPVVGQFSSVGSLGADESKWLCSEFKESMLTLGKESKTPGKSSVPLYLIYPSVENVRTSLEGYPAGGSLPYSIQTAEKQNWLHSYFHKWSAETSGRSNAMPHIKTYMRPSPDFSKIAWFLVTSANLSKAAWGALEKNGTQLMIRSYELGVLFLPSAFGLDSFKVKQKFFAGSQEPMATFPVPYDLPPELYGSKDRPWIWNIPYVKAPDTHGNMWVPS
#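 Recombinant E. coli-expressed Tdp1 (1 nM) preincubated with compound 15 min at RT, then 5'-biotin/3'-phosphotyrosine-FITC DNA substrate (15 nM) added for 5 min. AlphaScreen beads (10 ug/ml) added, 10 min RT; tyrosine-FITC cleavage read as signal loss.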
# * marks the source's active call; other numbers are inactive results; i = inactive; ? = inconclusive; nt = not tested or not shown; ! = repeats disagree; [ ] = dose if it differs, or a comment. Unless noted, the call rests on the fitted dose curve; in most records, active means well fitted curve in the direction sought with a large enough effect; inconclusive means small, poorly fitted or top-dose-only effect, or another doubt; inactive means no such curve, though single readings can be large; an effect the other way counts as inactive or inconclusive. Unless noted, on the % scale 0 is the no-effect control and ±100 the full control effect; potency means the concentration at half of the fitted maximal effect.
SMILES,BLM inh,APEX1 inh,KAT2A inh,LMNA splice mod,RECQ1 inh,TDP1 inh
O=c1c2c([N+](=O)[O-])cc([N+](=O)[O-])cc2sn1Cc1ccccc1,-7%,-1%,1.3µM*,nt,nt,nt
Cn1nc(-c2ccccn2)nc2c(=O)n(C)c(=O)nc1-2,1µM*,?,-5%,?,4.5µM*,-1%
Cn1cc(C(C[N+](=O)[O-])c2ccccc2)c2ccccc21 (configuration not stated),-16%,-28%,-3%,nt,nt,nt
S=C1NC(c2ccccc2)N2C(=S)NC(c3ccccc3)N12 (configuration not stated),0%,0%,28µM*,11%,1%,12%
COc1cc(OC)cc(-c2nnc3n2N=C(c2ccc(OC)cc2OC)CS3)c1,-9%,-9%,nt,nt,i,18%
CCn1c(C)nc2cc(C(=O)N/N=C/c3ccc(O)c(O)c3O)ccc21,6.3µM*,-9%,?,nt,10%,-3%
CCc1ccc(-c2cc(C)no2)cc1S(=O)(=O)NCc1ccc(OC)cc1,-5%,nt,-18%,nt,nt,-3%
O=C1NC(=O)C(Cc2cccc(Oc3ccccc3)c2)S1 (configuration not stated),0%,31%,-6%,nt,nt,nt
O=C1NN(c2ccc(Cl)c(Cl)c2)C(=O)/C1=C/c1cccc(OC(=O)c2cccs2)c1,-24%,0%,35µM*,1%,?,6%
COc1cccc(C2c3c(ncn(-c4cccc(C#N)c4)c3=N)Oc3ccc4ccccc4c32)c1 (configuration not stated),nt,nt,nt,nt,nt,3%
O=c1c(-c2ccc(O)cc2)coc2cc(O)cc(O)c12,2%,-1%,-11%,?,-6%,6%
Cc1c(NC(=O)C23CC4CC(CC(C)(C4)C2)C3)c(=O)n(-c2ccccc2)n1C,-4%,8%,20µM*,7%,-3%,4%
O=C(CCS(=O)(=O)c1ccc(Br)cc1)NCc1ccc(F)cc1,0%,6%,-10%,nt,nt,50µM*
O=C(CCCc1ccccc1)c1ccccc1,-8%,38%,-5%,nt,nt,35µM*
CC(C)(C)[C@H]1COC(=O)[C@H](NC(=O)OCC2c3ccccc3-c3ccccc32)C/C=C\C[C@@H](CC(=O)N[C@@H](CO)Cc2ccccc2)C(=O)N1,nt,24µM*,-5%,nt,nt,-5%
CN(C)S(=O)(=O)c1ccc(C(=O)OCc2nnc(-c3ccccc3)o2)cc1,-1%,24%,0%,nt,-3%,nt
COc1ccc(C(=O)Nc2nnc(S(=O)(=O)N(C)c3ccc(C)cc3)s2)cc1,-4%,nt,-4%,?,nt,-9%
O=C(Nc1ccccc1)Nc1cccc(C(F)(F)F)c1,-6%,5%,-8%,nt,i,1%
CCOC(=O)Cn1c(=O)oc2ccc(C)cc21,2%,1%,-3%,nt,i,-3%
COc1ccc(CCNC(=O)c2ccc3c(c2)NC(=O)C(CSCc2cc(C)ccc2C)N3)cc1OC (configuration not stated),-7%,25%,28µM*,nt,nt,6%
Cc1ccc2cc(C)c3nnc(SCC(=O)NCc4ccco4)n3c2c1,-8%,?,?,3%,i,50µM*
CS[C@@H]1SC[C@H]2C(=O)N(C)C(C(C)C)C(=O)OC[C@@H](NC(=O)c3cnc4ccccc4n3)C(=O)N[C@@H](C)C(=O)N(C)[C@H]1C(=O)N(C)C(C(C)C)C(=O)OC[C@@H](NC(=O)c1cnc3ccccc3n1)C(=O)N[C@@H](C)C(=O)N2C (some centres not stated),26%,?,15%,nt,10µM*,9%
Cc1ccccc1-n1sc2cc(F)ccc2c1=O,1%,0%,1.3µM*,?,-2%,10%
N#CN1CCC(N[S+](=O)([O-])c2cccc(F)c2)CC1,nt,nt,nt,nt,nt,1%
O=Cc1cccn1-c1cccc([N+](=O)[O-])c1,4%,4%,?,nt,0%,9%
SMILES,BLM inh,APEX1 inh,KAT2A inh,LMNA splice mod,RECQ1 inh,TDP1 inh
O=C1/C(=C/c2cccs2)SC(=S)N1NS(=O)(=O)c1ccccc1,-8%,-5%,-2%,nt,11%,0%
Cc1noc(C)c1-c1ccc2ncnc(NCc3cccnc3)c2c1,4%,0%,-4%,4µM*,-4%,nt
CC(OC(=O)/C(C#N)=C/c1ccc(N(C)C)cc1)C(=O)N(C)c1ccccc1 (configuration not stated),nt,24µM*,-9%,nt,nt,-5%
COc1ccc(OC)c(CCNC(=O)c2c(C)nn(-c3ccc(F)cc3)c2-n2cccc2)c1,-5%,nt,-4%,nt,nt,11%
O=c1c2ccccc2sn1-c1ccccc1,-1%,-5%,1µM*,-12%,-5%,12%
Cc1cc(C)cc(NC(=O)CSc2nc3ccccc3nc2N2CCCCC2)c1,-5%,7%,35µM*,nt,nt,nt
C/C(CC(=O)N1CCN(C=O)CC1)=N\NC(=O)c1cc2ccccc2cc1O,-8%,-8%,-3%,-9%,28µM*,6%
Cc1cccc(NC(=O)Cc2ccc(NC3=NC4CS(=O)(=O)CC4S3)cc2)c1 (configuration not stated),1%,24%,22µM*,nt,nt,nt
Cc1ccc2[nH]c3ccccc3c(=O)c2c1,-5%,5%,-3%,nt,nt,nt
Cc1cc(=O)oc2cc(OCC(=O)NCCc3ccccc3)ccc12,0%,46%,3%,nt,nt,nt
CCSC[C@H](NC(=O)[C@H](C)NC(=O)[C@@H](N)Cc1ccc(O)cc1)C(=O)N[C@@H](CC(=O)O)C(=O)N[C@H](C(=O)N[C@@H](C)C(=O)N[C@H](C(=O)N[C@@H](CSCC)C(=O)N[C@H](C(=O)N[C@H](C(=O)N[C@@H](Cc1cnc[nH]1)C(=O)N[C@@H](CCCNC(=N)N)C(=O)N[C@@H](CC(C)C)C(=O)N[C@@H](C)C(=O)NCC(=O)N[C@@H](CC(C)C)C(=O)N[C@@H](CC(C)C)C(=O)N[C@@H](CO)C(=O)N[C@@H](CCCNC(=N)N)C(=O)N[C@@H](CO)C(=O)NCC(=O)NCC(=O)N[C@H](C(=O)N[C@H](C(=O)N[C@@H](CCCCN)C(=O)N[C@@H](CC(N)=O)C(=O)N[C@@H](CC(N)=O)C(=O)N[C@@H](Cc1ccccc1)C(=O)N[C@H](C(=O)N1CCC[C@H]1C(=O)N[C@H](C(=O)N[C@@H](CC(N)=O)C(=O)N[C@H](C(=O)NCC(=O)N[C@@H](CO)C(=O)N[C@@H](CCCCN)C(=O)N[C@@H](C)C(=O)N[C@@H](Cc1ccccc1)C(N)=O)C(C)C)[C@@H](C)O)C(C)C)C(C)C)C(C)C)[C@@H](C)O)C(C)C)[C@@H](C)O)[C@@H](C)O,3%,0%,-28%,nt,-4%,11%
COc1ncc2nc(-c3cccs3)c(=O)n(-c3ccccc3)c2n1,-5%,-2%,40µM*,nt,i,nt
Cc1noc(NS(=O)(=O)c2ccc(NC(=O)c3ccc(N4C(=O)c5ccccc5C4=O)cc3)cc2)c1C,-15%,?,-21%,nt,-6%,50µM*
Cn1c(C=O)c(C#Cc2ccccc2)c2ccccc21,nt,8%,-5%,nt,nt,20µM*
CCc1nn2c(=O)cc(COc3ccc(/C=C4\C(=N)N5N=C(CC(C)C)SC5=NC4=O)cc3)nc2s1,-23%,?,22%,nt,i,nt
CCOc1cc(/C=C2\SC(=S)N(Nc3ccccc3)C2=O)ccc1O,-22%,?,-11%,2%,25µM*,10%
Fc1ccc(Nc2ccnc(-c3ccc4c(c3)OCO4)n2)cc1,-7%,-6%,28µM*,?,-2%,nt
C[N+]1(CC2COC(c3ccccc3)(C3CCCCC3)O2)CCCCC1 (configuration not stated),3%,nt,22µM*,nt,nt,nt
O=S(=O)(c1c(F)cccc1F)N1CCN(S(=O)(=O)c2c(F)cccc2F)CC1,nt,nt,nt,nt,nt,0%

# Screens as filed in PubChem.
